Experimental findings from the supplement of paper PMC6411743 are described below.

± gives the standard deviation of the averaged measurements. For some assays here: Targets with the largest changes are over-represented here; the source holds about 5,400 in all. For some assays here: Targets with the largest changes are over-represented here; the source holds about 6,500 in all.

Compound in assay [1]: Nc1ncnc2c1ncn2[C@@H]1O[C@H](COP(=O)(O)OP(=O)(O)OP(=O)(O)O)[C@@H](O)[C@H]1O [adenosine triphosphate]
Put plainly: NP40-soluble protein abundance relative to vehicle (solubility fold change) (ratio); higher = more soluble protein in presence of ATP. In outline:
(§1)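 Eight concentrations, 0.1 to 10 mM, were tested on Jurkat crude lysate for 10 min at room temperature and then 3 min at 37 °C, in three independent experiments. The lysate was solubilised with 0.8% NP40 and benzonase, ultracentrifuged, and the supernatant TMT-labelled for LC-MS/MS. Each value is the fold change against the detergent-processed vehicle in its own replicate, from vsn-normalised intensities.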

Compound in assay [2]: Nc1nc2c(ncn2[C@@H]2O[C@H](COP(=O)(O)OP(=O)(O)OP(=O)(O)O)[C@@H](O)[C@H]2O)c(=O)[nH]1 [guanosine triphosphate]
Nature of the assay: NP40-soluble protein abundance relative to vehicle (solubility fold change) (ratio); higher = more soluble protein in presence of GTP. An outline of the steps: as §1

Sequence of UniProt Q9UK59 (Q9UK59 whole entry): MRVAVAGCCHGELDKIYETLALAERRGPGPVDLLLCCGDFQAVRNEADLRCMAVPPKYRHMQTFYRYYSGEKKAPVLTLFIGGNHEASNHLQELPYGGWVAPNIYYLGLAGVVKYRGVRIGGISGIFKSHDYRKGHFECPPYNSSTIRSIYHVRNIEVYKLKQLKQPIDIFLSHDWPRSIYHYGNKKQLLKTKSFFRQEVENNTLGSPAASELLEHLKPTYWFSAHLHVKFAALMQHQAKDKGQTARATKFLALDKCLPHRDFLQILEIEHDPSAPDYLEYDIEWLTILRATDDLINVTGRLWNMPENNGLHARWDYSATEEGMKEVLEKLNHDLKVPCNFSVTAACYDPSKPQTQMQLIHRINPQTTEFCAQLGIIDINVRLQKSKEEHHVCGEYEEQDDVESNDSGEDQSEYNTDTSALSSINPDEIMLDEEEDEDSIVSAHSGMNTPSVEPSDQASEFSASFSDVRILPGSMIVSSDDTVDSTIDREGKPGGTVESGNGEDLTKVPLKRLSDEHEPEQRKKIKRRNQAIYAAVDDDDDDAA
Sequence of UniProt Q9Y224 (Q9Y224 whole entry): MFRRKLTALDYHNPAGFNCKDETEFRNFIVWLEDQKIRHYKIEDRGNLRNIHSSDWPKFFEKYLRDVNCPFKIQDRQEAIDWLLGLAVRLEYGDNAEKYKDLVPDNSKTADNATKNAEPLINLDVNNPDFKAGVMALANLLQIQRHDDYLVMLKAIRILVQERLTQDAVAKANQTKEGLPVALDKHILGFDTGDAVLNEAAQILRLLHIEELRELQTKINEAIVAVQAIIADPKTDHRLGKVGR
Sequence of UniProt Q9UNF0 (Q9UNF0 whole entry): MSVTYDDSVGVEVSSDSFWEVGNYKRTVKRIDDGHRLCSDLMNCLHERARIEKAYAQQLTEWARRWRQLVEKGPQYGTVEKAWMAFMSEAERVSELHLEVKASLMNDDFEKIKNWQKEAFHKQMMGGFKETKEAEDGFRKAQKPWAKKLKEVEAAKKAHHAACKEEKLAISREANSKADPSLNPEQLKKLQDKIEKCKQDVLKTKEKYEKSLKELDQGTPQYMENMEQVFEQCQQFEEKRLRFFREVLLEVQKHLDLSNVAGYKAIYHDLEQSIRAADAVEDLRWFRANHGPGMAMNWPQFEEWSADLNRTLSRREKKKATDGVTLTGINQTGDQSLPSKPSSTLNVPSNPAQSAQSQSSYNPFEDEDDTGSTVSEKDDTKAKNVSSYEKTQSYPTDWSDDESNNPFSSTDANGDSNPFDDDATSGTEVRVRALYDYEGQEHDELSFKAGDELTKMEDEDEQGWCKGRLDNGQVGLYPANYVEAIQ
Sequence of UniProt Q9Y6X3 (Q9Y6X3 whole entry): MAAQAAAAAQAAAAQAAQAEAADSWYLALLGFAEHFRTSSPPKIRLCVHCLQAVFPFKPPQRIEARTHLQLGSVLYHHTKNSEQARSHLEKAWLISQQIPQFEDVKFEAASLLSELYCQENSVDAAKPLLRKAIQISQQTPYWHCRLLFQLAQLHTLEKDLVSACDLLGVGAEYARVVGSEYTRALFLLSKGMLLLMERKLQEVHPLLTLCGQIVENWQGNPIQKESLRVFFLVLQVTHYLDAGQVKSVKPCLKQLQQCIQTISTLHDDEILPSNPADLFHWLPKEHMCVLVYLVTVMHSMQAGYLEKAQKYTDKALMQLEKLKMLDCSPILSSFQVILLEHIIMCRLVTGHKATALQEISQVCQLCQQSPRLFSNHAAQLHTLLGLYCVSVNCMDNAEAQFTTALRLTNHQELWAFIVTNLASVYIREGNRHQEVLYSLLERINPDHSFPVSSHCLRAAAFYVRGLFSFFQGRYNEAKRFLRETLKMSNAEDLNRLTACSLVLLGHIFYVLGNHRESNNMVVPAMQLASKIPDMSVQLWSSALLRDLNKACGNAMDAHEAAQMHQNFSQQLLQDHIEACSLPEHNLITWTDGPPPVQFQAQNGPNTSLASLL
Sequence of UniProt Q9Y5S1 (Q9Y5S1 whole entry): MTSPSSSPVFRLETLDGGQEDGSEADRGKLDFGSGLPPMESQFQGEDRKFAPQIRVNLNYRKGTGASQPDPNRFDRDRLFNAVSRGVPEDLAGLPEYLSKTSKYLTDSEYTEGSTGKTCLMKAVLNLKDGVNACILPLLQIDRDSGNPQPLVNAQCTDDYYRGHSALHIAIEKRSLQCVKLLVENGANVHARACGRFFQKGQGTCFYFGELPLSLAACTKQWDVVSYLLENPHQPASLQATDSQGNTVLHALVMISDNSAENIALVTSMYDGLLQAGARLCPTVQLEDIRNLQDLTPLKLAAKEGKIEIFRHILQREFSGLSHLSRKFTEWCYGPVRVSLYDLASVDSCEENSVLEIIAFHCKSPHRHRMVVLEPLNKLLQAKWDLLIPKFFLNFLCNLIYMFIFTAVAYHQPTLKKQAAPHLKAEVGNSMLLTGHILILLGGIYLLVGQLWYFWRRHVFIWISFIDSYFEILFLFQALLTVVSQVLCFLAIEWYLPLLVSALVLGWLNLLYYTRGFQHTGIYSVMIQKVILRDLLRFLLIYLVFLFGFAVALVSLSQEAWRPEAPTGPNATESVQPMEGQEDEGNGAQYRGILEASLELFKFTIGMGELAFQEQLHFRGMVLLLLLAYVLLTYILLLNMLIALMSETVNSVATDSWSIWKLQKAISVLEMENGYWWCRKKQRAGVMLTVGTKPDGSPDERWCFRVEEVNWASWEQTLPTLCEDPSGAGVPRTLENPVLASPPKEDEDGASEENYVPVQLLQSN
Sequence of UniProt Q9Y383 (Q9Y383 whole entry): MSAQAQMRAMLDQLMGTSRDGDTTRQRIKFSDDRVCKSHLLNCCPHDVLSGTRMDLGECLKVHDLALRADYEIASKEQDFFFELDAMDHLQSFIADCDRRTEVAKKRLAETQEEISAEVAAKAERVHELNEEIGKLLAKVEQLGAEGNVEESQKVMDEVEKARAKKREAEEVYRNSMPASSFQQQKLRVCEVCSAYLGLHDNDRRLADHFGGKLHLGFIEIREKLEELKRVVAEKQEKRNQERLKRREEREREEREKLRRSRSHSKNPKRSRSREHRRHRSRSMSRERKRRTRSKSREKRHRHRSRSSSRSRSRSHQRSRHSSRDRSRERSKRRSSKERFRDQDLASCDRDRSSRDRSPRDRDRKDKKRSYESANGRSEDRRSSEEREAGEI
Sequence of UniProt Q9Y3C6 (Q9Y3C6 whole entry): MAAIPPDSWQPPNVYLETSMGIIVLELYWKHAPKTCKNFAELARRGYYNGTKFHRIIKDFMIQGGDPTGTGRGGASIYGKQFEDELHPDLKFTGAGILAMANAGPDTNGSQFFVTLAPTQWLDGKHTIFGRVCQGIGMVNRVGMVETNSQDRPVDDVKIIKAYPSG
Sequence of UniProt Q9Y3I0 (Q9Y3I0 whole entry): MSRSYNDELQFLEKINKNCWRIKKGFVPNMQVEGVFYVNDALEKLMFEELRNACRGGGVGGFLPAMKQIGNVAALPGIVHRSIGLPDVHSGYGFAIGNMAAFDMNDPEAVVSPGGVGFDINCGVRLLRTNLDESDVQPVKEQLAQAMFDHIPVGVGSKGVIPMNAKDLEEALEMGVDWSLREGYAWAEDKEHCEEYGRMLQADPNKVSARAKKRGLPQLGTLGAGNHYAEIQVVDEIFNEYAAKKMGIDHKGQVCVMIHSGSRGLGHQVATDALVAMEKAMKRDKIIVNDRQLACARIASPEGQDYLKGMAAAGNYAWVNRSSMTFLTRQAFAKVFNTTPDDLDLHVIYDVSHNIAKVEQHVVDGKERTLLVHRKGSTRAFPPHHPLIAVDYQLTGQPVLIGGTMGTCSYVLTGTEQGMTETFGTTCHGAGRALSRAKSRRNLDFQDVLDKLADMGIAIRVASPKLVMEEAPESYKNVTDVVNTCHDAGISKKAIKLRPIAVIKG
Sequence of UniProt Q9Y2X3 (Q9Y2X3 whole entry): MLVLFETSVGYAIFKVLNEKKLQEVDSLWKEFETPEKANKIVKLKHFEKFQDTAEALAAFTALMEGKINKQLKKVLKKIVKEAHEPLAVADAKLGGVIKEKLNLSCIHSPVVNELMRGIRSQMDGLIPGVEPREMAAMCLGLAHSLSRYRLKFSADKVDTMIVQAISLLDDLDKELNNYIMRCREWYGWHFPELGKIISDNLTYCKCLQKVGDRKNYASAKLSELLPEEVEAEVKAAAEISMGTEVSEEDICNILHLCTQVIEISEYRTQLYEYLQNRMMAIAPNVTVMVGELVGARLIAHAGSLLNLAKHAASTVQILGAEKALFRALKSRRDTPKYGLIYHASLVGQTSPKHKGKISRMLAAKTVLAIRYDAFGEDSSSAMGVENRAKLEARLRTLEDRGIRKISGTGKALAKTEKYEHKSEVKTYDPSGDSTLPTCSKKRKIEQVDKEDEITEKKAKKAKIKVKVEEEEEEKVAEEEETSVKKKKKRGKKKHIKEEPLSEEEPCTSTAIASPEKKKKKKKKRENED
Sequence of UniProt Q9Y6I9 (Q9Y6I9 whole entry): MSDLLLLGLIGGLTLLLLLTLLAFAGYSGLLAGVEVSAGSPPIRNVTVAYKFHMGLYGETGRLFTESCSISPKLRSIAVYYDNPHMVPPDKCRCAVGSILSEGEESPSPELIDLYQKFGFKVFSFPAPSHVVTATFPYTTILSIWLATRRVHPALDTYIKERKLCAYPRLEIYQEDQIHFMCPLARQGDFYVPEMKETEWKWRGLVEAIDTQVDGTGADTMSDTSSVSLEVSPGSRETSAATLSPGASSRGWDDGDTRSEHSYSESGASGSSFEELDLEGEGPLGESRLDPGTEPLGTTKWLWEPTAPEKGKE
Sequence of UniProt Q9Y303 (Q9Y303 whole entry): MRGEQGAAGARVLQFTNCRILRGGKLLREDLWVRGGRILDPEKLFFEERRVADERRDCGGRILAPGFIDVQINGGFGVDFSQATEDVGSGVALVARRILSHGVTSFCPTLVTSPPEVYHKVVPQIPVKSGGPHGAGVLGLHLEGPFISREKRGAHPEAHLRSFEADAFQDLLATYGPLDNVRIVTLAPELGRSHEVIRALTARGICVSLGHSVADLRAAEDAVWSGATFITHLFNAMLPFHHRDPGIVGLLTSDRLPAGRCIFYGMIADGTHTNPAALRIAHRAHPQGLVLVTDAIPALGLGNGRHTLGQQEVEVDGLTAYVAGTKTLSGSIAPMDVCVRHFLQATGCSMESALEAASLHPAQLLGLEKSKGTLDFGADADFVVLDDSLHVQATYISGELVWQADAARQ

On to UniProt Q9Y303|Q9Y303-2|Q9Y303-3, for which the NP40-soluble protein abundance worked out at 0.995 ± 0.056 in assay [1] (concentration: 1mM); 1.03 ± 0.069 in assay [1] (concentration: 2mM); 1.03 ± 0.083 in assay [1] (concentration: 4mM); 0.973 ± 0.12 in assay [1] (concentration: 6mM); 1.02 ± 0.086 in assay [1] (concentration: 8mM); 0.995 ± 0.063 in assay [1] (concentration: 10mM).
For the target UniProt Q9Y6X3, the NP40-soluble protein abundance amounted to 0.977 ± 0.053 in assay [1] (concentration: 1mM); 1.06 ± 0.086 in assay [1] (concentration: 2mM); 1.15 ± 0.25 in assay [1] (concentration: 4mM); 1.09 ± 0.26 in assay [1] (concentration: 6mM); 0.98 ± 0.057 in assay [1] (concentration: 8mM); 1.11 ± 0.22 in assay [1] (concentration: 10mM).
With MRPS2 (UniProt Q9Y399), the NP40-soluble protein abundance in assay [1] (concentration: 1mM) was determined as 1.11 ± 0.13; in assay [1] (concentration: 2mM), 0.951 ± 0.12; in assay [1] (concentration: 4mM), 0.932 ± 0.071; in assay [1] (concentration: 6mM) it was 0.917 ± 0.17; in assay [1] (concentration: 8mM), 0.944 ± 0.12; in assay [1] (concentration: 10mM), 0.884 ± 0.088.
For the target TEX264 (UniProt Q9Y6I9), the NP40-soluble protein abundance was found to be 0.918 ± 0.028 in assay [1] (concentration: 1mM); 0.919 ± 0.024 in assay [1] (concentration: 2mM); 0.91 ± 0.041 in assay [1] (concentration: 4mM); 0.916 ± 0.061 in assay [1] (concentration: 6mM); 0.867 ± 0.058 in assay [1] (concentration: 8mM); 0.886 ± 0.029 in assay [1] (concentration: 10mM).
As to UniProt Q9Y5T5-2, the NP40-soluble protein abundance is 1.08 ± 0.067 in assay [1] (concentration: 1mM); 1.11 ± 0.032 in assay [1] (concentration: 2mM); 1.19 ± 0.014 in assay [1] (concentration: 4mM); 1.33 ± 0.045 in assay [1] (concentration: 6mM); 1.351 ± 0.012 in assay [1] (concentration: 8mM); 1.41 ± 0.028 in assay [1] (concentration: 10mM).
As to UniProt Q9Y224, the NP40-soluble protein abundance in assay [1] (concentration: 1mM) was 0.958 ± 0.053; in assay [1] (concentration: 2mM) it was 0.872 ± 0.031; in assay [1] (concentration: 4mM), 0.903 ± 0.092; in assay [1] (concentration: 6mM), 0.918 ± 0.12; in assay [1] (concentration: 8mM), 0.995 ± 0.011; in assay [1] (concentration: 10mM), 0.782 ± 0.18.
Consider TRPV2 (UniProt Q9Y5S1), for which the NP40-soluble protein abundance worked out at 1.02 ± 0.076 in assay [1] (concentration: 1mM); 1.02 ± 0.073 in assay [1] (concentration: 2mM); 0.999 ± 0.03 in assay [1] (concentration: 4mM); 0.955 ± 0.0051 in assay [1] (concentration: 6mM); 0.965 ± 0.048 in assay [1] (concentration: 8mM); 0.976 ± 0.023 in assay [1] (concentration: 10mM).
In the case of UniProt Q9UKI8|Q9UKI8-5, the NP40-soluble protein abundance was found to be 0.986 ± 0.039 in assay [1] (concentration: 1mM); 0.998 ± 0.025 in assay [1] (concentration: 2mM); 1 ± 0.059 in assay [1] (concentration: 4mM); 0.993 ± 0.041 in assay [1] (concentration: 6mM); 0.953 ± 0.021 in assay [1] (concentration: 8mM); 0.977 ± 0.054 in assay [1] (concentration: 10mM).
As to LNPEP (UniProt Q9UIQ6), the NP40-soluble protein abundance came to 0.914 ± 0.015 in assay [1] (concentration: 1mM); 0.937 ± 0.021 in assay [1] (concentration: 2mM); 0.909 ± 0.022 in assay [1] (concentration: 4mM); 0.918 ± 0.035 in assay [1] (concentration: 6mM); 0.882 ± 0.045 in assay [1] (concentration: 8mM); 0.872 ± 0.038 in assay [1] (concentration: 10mM).
On to DBR1 (UniProt Q9UK59), for which the NP40-soluble protein abundance was 1.04 ± 0.066 in assay [1] (concentration: 1mM); 1.03 ± 0.066 in assay [1] (concentration: 2mM); 1.02 ± 0.051 in assay [1] (concentration: 4mM); 0.973 ± 0.11 in assay [1] (concentration: 6mM); 1.03 ± 0.056 in assay [1] (concentration: 8mM); 1.03 ± 0.044 in assay [1] (concentration: 10mM).
NOP58 (UniProt Q9Y2X3): the NP40-soluble protein abundance in assay [1] (concentration: 1mM) was 1.08 ± 0.062; in assay [1] (concentration: 2mM), 1.1 ± 0.054; in assay [1] (concentration: 4mM), 1.2 ± 0.054; in assay [1] (concentration: 6mM), 1.35 ± 0.079; in assay [1] (concentration: 8mM), 1.51 ± 0.042; in assay [1] (concentration: 10mM), 1.71 ± 0.13.
For UniProt Q9UNF0|Q9UNF0-2, the NP40-soluble protein abundance in assay [1] (concentration: 1mM) is 0.963 ± 0.04; in assay [1] (concentration: 2mM), 0.952 ± 0.024; in assay [1] (concentration: 4mM), 0.927 ± 0.011; in assay [1] (concentration: 6mM) it was 0.954 ± 0.023; in assay [1] (concentration: 8mM), 0.895 ± 0.019; in assay [1] (concentration: 10mM), 0.9 ± 0.049.
PPIL1 (UniProt Q9Y3C6): the NP40-soluble protein abundance in assay [1] (concentration: 1mM) came out at 0.919 ± 0.019; in assay [1] (concentration: 2mM), 0.9512 ± 0.0074; in assay [1] (concentration: 4mM), 0.913 ± 0.034; in assay [1] (concentration: 6mM) it was 0.963 ± 0.031; in assay [1] (concentration: 8mM) it was 0.964 ± 0.016; in assay [1] (concentration: 10mM), 0.902 ± 0.065.
UniProt Q9UL54-2: the NP40-soluble protein abundance in assay [1] (concentration: 1mM) came to 1.29 ± 0.17; in assay [1] (concentration: 2mM), 1.54 ± 0.35; in assay [1] (concentration: 4mM), 1.57 ± 0.33; in assay [1] (concentration: 6mM), 1.67 ± 0.33; in assay [1] (concentration: 8mM), 1.63 ± 0.24; in assay [1] (concentration: 10mM), 1.69 ± 0.4.
Regarding LUC7L2 (UniProt Q9Y383), the NP40-soluble protein abundance in assay [1] (concentration: 1mM) came to 1.84 ± 0.14; in assay [1] (concentration: 2mM) it was 1.95 ± 0.034; in assay [1] (concentration: 4mM), 2.05 ± 0.038; in assay [1] (concentration: 6mM), 2.21 ± 0.066; in assay [1] (concentration: 8mM), 2.12 ± 0.087; in assay [1] (concentration: 10mM) it was 2.11 ± 0.095.
Consider UniProt Q9Y3I0, for which the NP40-soluble protein abundance was found to be 0.997 ± 0.038 in assay [1] (concentration: 1mM); 0.974 ± 0.025 in assay [1] (concentration: 2mM); 0.979 ± 0.043 in assay [1] (concentration: 4mM); 1.04 ± 0.04 in assay [1] (concentration: 6mM); 1.02 ± 0.048 in assay [1] (concentration: 8mM); 1.02 ± 0.048 in assay [1] (concentration: 10mM).
In the case of “B1AL05|H0Y6Y8|H0YBU8|Q8N983|Q8N983-2|Q8N983-3|Q8N983-4|Q8N983-6|Q8N983-7 (UniProt Q8N983)”, the NP40-soluble protein abundance in assay [2] (concentration: 0.1mM) came out at 1.08 ± 0.21; in assay [2] (concentration: 0.5mM) it was 1.07 ± 0.17; in assay [2] (concentration: 1mM) it was 1.37 ± 0.45; in assay [2] (concentration: 2mM), 1.75 ± 0.66; in assay [2] (concentration: 4mM) it was 1.71 ± 0.69; in assay [2] (concentration: 6mM) it was 1.57 ± 0.65. In addition, the NP40-soluble protein abundance in assay [2] (concentration: 8mM) is 1.38 ± 0.47; in assay [2] (concentration: 10mM) it was 1.59 ± 0.65.
